Measurements: PubChem BioAssay AID1490 (National Center for Advancing Translational Sciences (NCATS), 2009)
“And” between values parts separate entries of the source, which are not always exact repeats. Equal entries are not always repeated. Among all 310,000 compounds or so, about 11,000 (3.5%) were called active. About 4% were inconclusive and are not listed. The sample holds actives, similar compounds and a random draw of the others, so the mix is not that of the screen. Calls follow the shape of the dose curve; as a rule, active = well fitted inhibition curve with a large enough effect; inconclusive = small, poorly fitted or top-dose-only effect, or another doubt; inactive = no such curve, though single readings can be large or run the other way.

Each compound was assayed against 4'-phosphopantetheinyl transferase ffp (Bacillus subtilis) (UniProt Q9F4F7) (assay: qHTS Assay for Inhibitors of Bacillus subtilis Sfp phosphopantetheinyl transferase (PPTase)). Conditions: Biochemical Sfp PPTase activity.
Outline: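 Step 1, compound plus 15 nM Sfp-PPTase, 15 min, room temperature. Step 2, add rhodamine-CoA (5 uM) and BHQ-2-YbbR (12.5 uM). Step 3, read 525/598 nm fluorescence at 0 and 30 min.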
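Also: the enzyme is Sfp with the accession as filed and its product quenches rhodamine fluorescence.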
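For largest response in the series, negative = inhibition in this document: 0% = enzyme reaction without inhibitor and -100% = no enzyme wells.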
Potency is read from the fitted curve at half-maximal effect.

**Q.** OCCC(O)CO (stereo unspecified) was tested. Which largest response in the series, negative = inhibition did it give?
**A.** -2.96% (inactive) and -0.468% (inactive) and 9.51% (inactive)

**Q.** Which largest response in the series, negative = inhibition does the source give for O=C(Nc1cc(-c2nc3ncccc3o2)ccc1Cl)c1ccco1 here?
**A.** 0.0878% (inactive)

**Q.** How did the largest response in the series, negative = inhibition turn out when O=C(CC1C(=O)NCCN1CC(c1ccccc1)c1ccccc1)NCC1CCOCC1 (stereo unspecified) was run?
**A.** -5.38% (inactive)

**Q.** Which largest response in the series, negative = inhibition does the source give for CC(=O)OC1C([N+]2(C)CCCCC2)C[C@H]2C3CC[C@H]4C[C@H](OC(C)=O)C([N+]5(C)CCCCC5)CC4(C)C3CCC12C (stereo partly specified) here?
**A.** 11.5% (inactive)

**Q.** Which largest response in the series, negative = inhibition does the source give for O=C(O)C1CC=CCC1C(=O)Nc1ccccc1C(=O)N1CCN(c2ccccc2)CC1 (stereo unspecified) here?
**A.** 22.9% (inactive)

**Q.** With CC(C)Cn1c(=O)c2ccccc2n2c(CCC(=O)NCc3ccccn3)nnc12 as the compound, how does the largest response in the series, negative = inhibition read?
**A.** 15.4% (inactive)

**Q.** NC(=O)CC[C@@H]1NC(=O)[C@H](CO)NC(=O)c2cc([N+](=O)[O-])cc(I)c2NCC[C@@H](C(N)=O)NC1=O was tested. Which largest response in the series, negative = inhibition did it give?
**A.** -7.09% (inactive)

**Q.** Which largest response in the series, negative = inhibition does the source give for CN(C(=O)COC(=O)CNC(=O)C12CC3CC(CC(C3)C1)C2)c1ccccc1 here?
**A.** 0.528% (inactive)

**Q.** Which Potency does the source give for CCOC(=O)N1CCN(C(c2cccnc2)c2ccc3cccnc3c2O)CC1 (stereo unspecified) here?
**A.** 20 µM (active)

**Q.** O=S(=O)(c1ccccc1)c1nc(Cc2ccccc2)oc1N1CCOCC1 was tested. Which Potency did it give?
**A.** 44.7 µM (active)

**Q.** How did the largest response in the series, negative = inhibition turn out when Cc1ccc(S(=O)(=O)CC(=O)NC(C)c2ccccc2)cc1 (stereo unspecified) was run?
**A.** 12.8% (inactive)

**Q.** How did the largest response in the series, negative = inhibition turn out when Cc1cc(=O)cc(C)[nH]1 was run?
**A.** 15% (inactive)

**Q.** With CC1CN(CCOc2ccccc2[N+](=O)[O-])CC(C)O1 (stereo unspecified) as the compound, how does the largest response in the series, negative = inhibition read?
**A.** -26.3% (inactive)

**Q.** How did the largest response in the series, negative = inhibition turn out when O=C(/C=C/c1ccc(Cl)cc1)NCCCn1ccnc1 was run?
**A.** -28% (inactive)

**Q.** With Cc1c(C(=O)NC(C)C2CC3CCC2C3)cccc1[N+](=O)[O-] (stereo unspecified) as the compound, how does the largest response in the series, negative = inhibition read?
**A.** 6.2% (inactive)

**Q.** How did the Potency turn out when Cc1cc(-c2n[nH]c(=S)n2/N=C/C(Br)=C/c2ccccc2)n[nH]1 was run?
**A.** 39.8 µM (active)

**Q.** How did the Potency turn out when Oc1ccc(/C=N/Nc2ccc(C(F)(F)F)cn2)cc1O was run?
**A.** 28.2 µM (active)

**Q.** How did the largest response in the series, negative = inhibition turn out when Cc1ccc2c(c1)N(CC(=O)N1CCCC(C)C1)C(=O)CO2 (stereo unspecified) was run?
**A.** 5.13% (inactive)

**Q.** How did the Potency turn out when Cn1c(SCC(=O)c2cccs2)nnc1-c1ccco1 was run?
**A.** 22.4 µM (active)

**Q.** For CCOC(=O)c1ccc(-c2ccc(C(=O)Nc3cccnc3)o2)cc1, which Potency is on record?
**A.** 44.7 µM (active)

**Q.** CCOC(=O)C1=C(C)N=C2c3ccccc3C(=O)C2C1c1ccc(Br)cc1 (stereo unspecified) was tested. Which largest response in the series, negative = inhibition did it give?
**A.** 10.1% (inactive)

**Q.** For COc1ccc(C2/C(=C(/O)c3ccccc3)C(=O)C(=O)N2c2ncccn2)cc1OC (stereo unspecified), which largest response in the series, negative = inhibition is on record?
**A.** -2.32% (inactive)

**Q.** For CC(=O)Oc1cccc(C(=O)Nc2ccccc2NC(=O)c2cccc(OC(C)=O)c2)c1, which largest response in the series, negative = inhibition is on record?
**A.** 11.7% (inactive)

**Q.** How did the Potency turn out when CCC(CC)c1nnc(NC(=O)/C=C/c2ccco2)s1 was run?
**A.** 56.2 µM (active)

**Q.** For CC(=O)Nc1cccc(-c2csc(Nc3cccc(C)n3)n2)c1, which Potency is on record?
**A.** 79.4 µM (active)

**Q.** Which largest response in the series, negative = inhibition does the source give for CS(=O)(=O)N(Cc1ccc(Cl)cc1)c1ccc(C(=O)NCCSCc2ccco2)cc1 here?
**A.** 22.6% (inactive)

**Q.** With Cn1cc(-c2nc3cnc(N4CCNCC4)nc3n(CCC#N)c2=O)c2ccccc21 as the compound, how does the largest response in the series, negative = inhibition read?
**A.** -19.5% (inactive)

**Q.** How did the largest response in the series, negative = inhibition turn out when CCCSc1nc(NCc2ccco2)c2c3c(sc2n1)COC(C)(CC)C3 (stereo unspecified) was run?
**A.** -1.25% (inactive)

**Q.** With CCC(CC)c1nnc(NC(=O)c2nn(C)c(=O)c3ccccc23)s1 as the compound, how does the largest response in the series, negative = inhibition read?
**A.** 10.8% (inactive)

**Q.** Which largest response in the series, negative = inhibition does the source give for Cc1ccc(N2CC(C(=O)NCCS(=O)(=O)N3CCN(c4ccccc4)CC3)CC2=O)cc1 (stereo unspecified) here?
**A.** 5.68% (inactive)

**Q.** O=C(NCc1ccco1)C(c1ccncc1)N(C(=O)Cn1nnc2ccccc21)c1ccccc1 (stereo unspecified) was tested. Which largest response in the series, negative = inhibition did it give?
**A.** 18% (inactive)

**Q.** Cc1nonc1C1CCCN1C(=O)c1cc(COc2cccc(C(F)(F)F)c2)on1 (stereo unspecified) was tested. Which largest response in the series, negative = inhibition did it give?
**A.** 14.2% (inactive)

**Q.** Which largest response in the series, negative = inhibition does the source give for O=C(NC1CCCCC1)C1CCC(CNS(=O)(=O)c2ccccc2)CC1 (stereo unspecified) here?
**A.** -16.9% (inactive)

**Q.** CCNc1nc(-c2cc3ccccc3o2)cs1 was tested. Which largest response in the series, negative = inhibition did it give?
**A.** -14.8% (inactive)

**Q.** How did the largest response in the series, negative = inhibition turn out when COc1cc(C2NC(=O)NC(c3ccccc3)=C2C(C)=O)c(Br)cc1OCC(N)=O (stereo unspecified) was run?
**A.** 18.5% (inactive)

**Q.** For Cc1ccc(C)c(C(C)NC(=O)C2CCCO2)c1 (stereo unspecified), which largest response in the series, negative = inhibition is on record?
**A.** 24.3% (inactive)

**Q.** Which largest response in the series, negative = inhibition does the source give for Cc1ccsc1-c1cc(C(=O)O)c2c(ccc3ccccc32)n1 here?
**A.** 5.93% (inactive)

**Q.** Which Potency does the source give for Cn1c(CC2Sc3ccccc3NC2=O)nnc1SCC(=O)c1ccc(Cl)cc1 (stereo unspecified) here?
**A.** 44.7 µM (active)

**Q.** With COCCNC(=S)N(CCc1c(C)[nH]c2ccc(C)cc12)Cc1cccnc1 as the compound, how does the largest response in the series, negative = inhibition read?
**A.** 5.81% (inactive)

**Q.** Cc1ccc(NC(=O)CSc2nnc(-c3cnccn3)n2Cc2ccco2)cc1C was tested. Which largest response in the series, negative = inhibition did it give?
**A.** -38.6% (inactive)

**Q.** For Cn1c2ccccc2c(=O)c2c(O)cccc21, which largest response in the series, negative = inhibition is on record?
**A.** 1.81% (inactive)

**Q.** Which largest response in the series, negative = inhibition does the source give for O=S(=O)(NC1CCCC1)c1ccc(-n2cnnn2)cc1 here?
**A.** 25.6% (inactive)

**Q.** Which largest response in the series, negative = inhibition does the source give for C=CCn1c(SCC(=O)NCC2CCCO2)nc2sc(C)c(C)c2c1=O (stereo unspecified) here?
**A.** 13.7% (inactive)

**Q.** CCCCNC(=O)c1ccccc1NC(=O)C1=C(C)OCCS1 was tested. Which largest response in the series, negative = inhibition did it give?
**A.** 4.87% (inactive)

**Q.** Cc1ccc(OCCCC(=O)Nc2ccc(S(=O)(=O)Nc3cc(C)nc(C)n3)cc2)cc1 was tested. Which largest response in the series, negative = inhibition did it give?
**A.** 5.46% (inactive)

**Q.** Cc1n[nH]c(=O)nc1N/N=C/c1cccs1 was tested. Which largest response in the series, negative = inhibition did it give?
**A.** 4.06% (inactive)

**Q.** COc1ccc(CCNc2nc(-c3cccc(NC(C)=O)c3)cs2)cc1OC was tested. Which largest response in the series, negative = inhibition did it give?
**A.** -23.9% (inactive)

**Q.** For CC[C@H](C)[C@H](NC(=O)[C@H](Cc1cnc[nH]1)NC(=O)[C@@H](N)CCC(=O)O)C(=O)N1CCC[C@H]1C(=O)N[C@@H](C)C(=O)O, which largest response in the series, negative = inhibition is on record?
**A.** 3.28% (inactive)

**Q.** How did the largest response in the series, negative = inhibition turn out when CC(C)C(=O)N1CC(=O)Nc2ccc(F)cc2C1c1ccc(F)cc1 (stereo unspecified) was run?
**A.** 17.9% (inactive)

**Q.** Which largest response in the series, negative = inhibition does the source give for O=C(NCc1ccc(Cl)cc1)c1cc(=O)nc2sc(-c3ccccc3)nn12 here?
**A.** 1.8% (inactive)

**Q.** With Cc1cccc(-c2nc3ccc(C(=O)NCCN4CCN(C)CC4)cc3nc2-c2cccc(C)c2)c1 as the compound, how does the Potency read?
**A.** 50.1 µM (active)

**Q.** For COc1ccc(NC(=O)N2CCCC2C(=O)NCc2ccccc2Cl)cc1 (stereo unspecified), which largest response in the series, negative = inhibition is on record?
**A.** 1.27% (inactive)

**Q.** How did the largest response in the series, negative = inhibition turn out when COC(=O)c1sc(N2CCN(Cc3ccccc3)CC2)nc1N was run?
**A.** -0.821% (inactive)

**Q.** How did the largest response in the series, negative = inhibition turn out when COc1cccc(OCC(=O)NNC(=O)c2cnccn2)c1 was run?
**A.** -17.6% (inactive)

**Q.** How did the Potency turn out when Cn1c2ccccc2c(=O)c2c(=O)n(Cc3ccco3)c(COc3ccccc3)nc21 was run?
**A.** 8.91 µM (active)

**Q.** Which largest response in the series, negative = inhibition does the source give for CN1CCN(Cc2c(C(=O)N3CCc4ccccc4C3)nc3ccc(Cl)cn23)CC1 here?
**A.** -5.24% (inactive)

**Q.** Which largest response in the series, negative = inhibition does the source give for COC(=O)C1=C(C)N(c2ccc(Br)cc2)C(=O)/C1=C\c1ccco1 here?
**A.** -29.4% (inactive)

**Q.** Which largest response in the series, negative = inhibition does the source give for O=C(c1n[nH]c2c1CCC2)N1CCCC(Nc2cccc(F)c2)C1 (stereo unspecified) here?
**A.** 4.84% (inactive)

**Q.** For COc1ccccc1N1CCN(/N=C\C(Br)=C\c2ccccc2)CC1, which Potency is on record?
**A.** 31.6 µM (active)

**Q.** How did the largest response in the series, negative = inhibition turn out when C/C(=N/NC(=O)c1ccn(C)n1)c1ccncc1 was run?
**A.** 5.8% (inactive)

**Q.** How did the largest response in the series, negative = inhibition turn out when Cc1ccccc1N1CCN(CC(=O)NCc2ccc(Cl)cc2)CC1 was run?
**A.** 9.8% (inactive)
